We go through 9 molecules from PubChem BioAssay (NCATS).

Structures are written as SMILES. Inconclusive results are not listed. Calls of active or inactive are those of the source. Unless noted, calls come from the whole dose curve; as a rule, active = well fitted curve in the direction sought with a large enough effect; inconclusive = small, poorly fitted or top-dose-only effect, or another doubt; inactive = no such curve, though single readings can be large; an effect the other way counts as inactive or inconclusive.

The target of assay [1] is Glucocorticoid receptor (Homo sapiens) (UniProt P04150). The experiment in a line: GR-GFP Redistribution (AID 450;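 active = compounds whose dose series gives a full or clear partial fitted curve of increased nuclear translocation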; note: potency is the fitted concentration of half-maximal effect). The conditions noted are these: U2OS GR-GFP nuclear translocation, laser cytometry, 2 h.
Assay [2] shares this target. The experiment in a line: GR-EFC Redistribution (AID 451; calls by dose curve; note: potency is the fitted concentration of half-maximal effect). The conditions noted are these: CHO-K1 GR-EFC translocation, beta-gal luminescence, 2 h. In short, it runs like this:
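CHO-K1 cells expressing nuclear EA and GR-ED fragments of b-gal; compounds titrated up to 46 uM final, 2 h at 37 C. GR nuclear translocation read as complemented b-gal luminescence after 1 h RT detection.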

The target of assay [3] is Mitogen-activated protein kinase 10 (Mus musculus) (UniProt Q61831). The experiment in a line: JNK3 AlphaScreen Assay (AID 530; active = well fitted curve in either direction with a large enough effect, not every such curve was filed as active;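 note: kinase came from lysate of stimulated human HepG2 cells; signal reports phosphorylation of biotinylated GST-cJun 1-79 at Ser73 with 10 µM ATP; % is set by controls: 0 for no effect and ±100 for the full control effect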). In short, it runs like this: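 Activity was read by AlphaScreen after JNK3-containing HepG2 lysate (cytokine pre-activated) phosphorylated biotinylated GST-cJun with 10 uM ATP at room temperature. Phospho-Ser73 cJun antibody with Protein-A acceptor beads provided detection.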
A general note: Bead proximity is the source of the signal in Alpha formats.

For assay [4], the target named is 3',5'-cyclic-AMP phosphodiesterase 4B (Homo sapiens) (UniProt Q07343). The experiment in a line: qHTS Assay for Inhibitors of PDE-IV (AID 607; active = well fitted activation curve with a large enough effect in the main read-out, with a control signal flat, not every such curve was filed as active; note: % of control where 0% means no effect). The procedure, abridged: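 ACTOne HEK293 cells carry a modified cAMP-gated CNG channel and express endogenous PDE4; plated 1000 cells/well, compounds up to 22.9 uM final. Membrane-potential dye fluorescence (ex 535/em 590) was read; parental cells received 10 uM forskolin + 100 uM RO 20-1724.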
A general note: Quantitative high-throughput screening tests each substance at several concentrations.

Assay [5] can be described thus: qHTS Assay for Lipid Storage Modulators (AID 1519; calls by dose curve; for activity change, negative = inhibition: % is set by controls: 0 for no effect and ±100 for the full control effect). The conditions noted are these: Drosophila S3 cells, BODIPY lipid droplet/cell ratio, laser cytometry, cells loaded with oleic acid; for activity change, negative = inhibition: at 57.5 µM (top of the series). In short, it runs like this:
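Cells seeded at 5,000 per well were treated with compounds over a concentration series and loaded with oleic acid (400 uM, as added). Lipid droplet fluorescence (488 nm excitation, 500-530 nm channel) was read by laser-scanning cytometry and normalized to 20 uM Triacsin C.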

For assay [6], the target named is DNA dC->dU-editing enzyme APOBEC-3G (Homo sapiens) (UniProt Q9HC16). The experiment in a line: qHTS for inhibitors of Vif-A3G interactions: Validation (AID 588379). Note: 0% is about no effect. The procedure, abridged: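 Yellow fluorescence (Ex 488, Em 500-530) of Vif-coexpressing HeLa A3G-eYFP cells, scanned by Acumen cytometer, reports blocked A3G degradation. Cells plated at 700/well overnight at 37 deg C before compound addition, then a further overnight compound incubation at 37 deg C.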

The subject of assay [7] is Zika virus NS2B-NS3 protease. The experiment in a line: Primary screen GU AMC qHTS for Zika virus inhibitors (AID 1347154).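 For activity change, negative = inhibition: 0% = no-inhibitor control and -100% = no-enzyme control.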 Note: nearly all actives have a fitted effect of over 70% in size. Note: potency is the fitted concentration of half-maximal effect. In short, it runs like this:
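Unlinked Zika NS2B hydrophilic domain–NS3 protease complex at 25 nM in 10 mM Tris-HCl pH 8.0, 0.01% Tween 20, with an AMC peptide substrate. Fluorescence change (340/450 nm) over 15 min at room temperature, normalized to controls, fitted to 4-parameter Hill.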

Assay [8] in a line: Primary qHTS for small molecule stabilizers of the endoplasmic reticulum resident proteome: Secreted ER Calcium Modulated Protein (SERCaMP) assay (AID 1508630). Note: % is set by controls: 0 for no effect and ±100 for the full control effect. In short, it runs like this:
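The SH-SY5Y reporter protocol was run at 3 concentrations up to 38.3 uM (primary) or 11 concentrations (follow-up): 16 h compound, 100 nM thapsigargin for 4 h, then extracellular luciferase luminescence.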

For assay [9], the target named is Ubiquitin carboxyl-terminal hydrolase 1 (Homo sapiens) (UniProt O94782). The experiment in a line: Inhibitors of USP1/UAF1: Pilot qHTS (AID 504865).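 For activity change, negative = inhibition: rhodamine fluorescence freed from ubiquitin-rhodamine substrate followed over time; top concentration of the series differs between compounds; % is set by controls: 0 for no effect and ±100 for the full control effect.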 Note: nearly all actives have a fitted effect of over 35% in size. Note: potency is the fitted concentration of half-maximal effect. The procedure, abridged: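 USP1/UAF1 complex at 1 nM preincubated 15 min at room temperature with compound, then Ub-Rho substrate added at 150 nM final. Fluorescence (480/540 nm) read kinetically in 50 mM HEPES pH 7.8, 0.5 mM EDTA, 1 mM TCEP, 0.1 mg/ml BSA, 0.01% Tween-20.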

Assay [10] addresses Cytochrome P450 1A2 (Homo sapiens) (UniProt P05177). The experiment in a line: p450-cyp1a2 (AID 410; calls by dose curve; note: potency is the fitted concentration of half-maximal effect). The procedure, abridged: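 Luminescent demethylation readout: Luciferin-ME (100uM, equal to Km) turned over by 20nM CYP1A2 for 60 min at room temperature after NADPH regeneration addition, following 10 min compound preincubation. Normalization used 57 uM furafylline as full inhibition.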

The mark [11] stands for this setting: measured here: cell count channel max response.
Where [12] appears, read: measured here: lipid channel max response.

Chain of Ubiquitin carboxyl-terminal hydrolase 1 (Homo sapiens) (O94782 whole entry, looked up): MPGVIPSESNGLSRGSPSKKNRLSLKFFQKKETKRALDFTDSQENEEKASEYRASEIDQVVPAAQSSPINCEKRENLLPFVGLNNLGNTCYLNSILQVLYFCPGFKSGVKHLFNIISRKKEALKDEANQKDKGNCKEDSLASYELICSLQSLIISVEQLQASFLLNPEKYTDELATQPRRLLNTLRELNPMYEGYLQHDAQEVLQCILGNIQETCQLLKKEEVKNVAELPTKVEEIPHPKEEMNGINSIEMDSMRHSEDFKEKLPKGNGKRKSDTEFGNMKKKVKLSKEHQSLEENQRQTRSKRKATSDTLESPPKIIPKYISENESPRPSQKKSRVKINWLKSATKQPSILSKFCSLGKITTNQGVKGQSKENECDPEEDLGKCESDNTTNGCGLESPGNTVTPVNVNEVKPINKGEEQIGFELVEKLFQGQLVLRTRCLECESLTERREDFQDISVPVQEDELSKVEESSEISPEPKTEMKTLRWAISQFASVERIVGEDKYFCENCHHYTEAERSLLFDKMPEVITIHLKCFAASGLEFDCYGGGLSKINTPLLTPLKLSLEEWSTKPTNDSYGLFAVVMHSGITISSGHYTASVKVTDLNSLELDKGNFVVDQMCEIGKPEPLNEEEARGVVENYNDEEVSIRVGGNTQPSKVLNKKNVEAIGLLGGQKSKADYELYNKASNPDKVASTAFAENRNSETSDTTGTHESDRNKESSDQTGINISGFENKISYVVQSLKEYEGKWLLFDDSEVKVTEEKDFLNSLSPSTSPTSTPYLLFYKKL
Chain of Glucocorticoid receptor (Homo sapiens) (P04150 whole entry, looked up): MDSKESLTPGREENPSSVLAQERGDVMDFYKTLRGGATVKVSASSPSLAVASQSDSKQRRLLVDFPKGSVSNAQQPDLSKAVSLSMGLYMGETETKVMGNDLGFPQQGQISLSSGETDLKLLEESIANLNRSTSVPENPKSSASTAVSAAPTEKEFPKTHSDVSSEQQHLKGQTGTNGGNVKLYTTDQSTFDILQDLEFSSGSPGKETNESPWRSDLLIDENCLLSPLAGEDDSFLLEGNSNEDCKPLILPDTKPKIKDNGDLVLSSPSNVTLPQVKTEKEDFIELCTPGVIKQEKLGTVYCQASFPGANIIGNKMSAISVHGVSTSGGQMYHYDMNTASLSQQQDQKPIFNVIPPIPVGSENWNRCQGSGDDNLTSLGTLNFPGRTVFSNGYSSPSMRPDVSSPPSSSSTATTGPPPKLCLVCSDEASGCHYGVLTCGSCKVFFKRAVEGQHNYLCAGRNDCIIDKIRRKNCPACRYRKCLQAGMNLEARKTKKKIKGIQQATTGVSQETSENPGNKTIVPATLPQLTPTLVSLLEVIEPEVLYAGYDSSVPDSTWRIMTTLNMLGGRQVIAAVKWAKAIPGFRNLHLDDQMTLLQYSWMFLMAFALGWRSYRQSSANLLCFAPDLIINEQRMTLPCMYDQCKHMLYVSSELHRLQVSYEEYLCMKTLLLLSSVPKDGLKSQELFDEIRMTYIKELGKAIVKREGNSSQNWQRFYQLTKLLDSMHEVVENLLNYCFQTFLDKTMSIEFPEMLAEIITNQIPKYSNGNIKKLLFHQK
Chain of DNA dC->dU-editing enzyme APOBEC-3G (Homo sapiens) (Q9HC16 whole entry, looked up): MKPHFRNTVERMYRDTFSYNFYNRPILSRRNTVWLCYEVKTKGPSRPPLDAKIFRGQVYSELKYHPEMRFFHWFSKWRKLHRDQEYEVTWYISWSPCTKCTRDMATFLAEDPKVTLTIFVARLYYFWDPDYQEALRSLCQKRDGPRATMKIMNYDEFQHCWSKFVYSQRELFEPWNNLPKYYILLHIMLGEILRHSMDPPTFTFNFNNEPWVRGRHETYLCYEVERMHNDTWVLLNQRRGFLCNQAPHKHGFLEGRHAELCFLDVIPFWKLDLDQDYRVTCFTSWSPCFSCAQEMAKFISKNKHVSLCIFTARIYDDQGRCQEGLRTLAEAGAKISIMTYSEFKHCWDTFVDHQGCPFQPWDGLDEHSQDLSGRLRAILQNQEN
Chain of 3',5'-cyclic-AMP phosphodiesterase 4B (Homo sapiens) (Q07343 whole entry, looked up): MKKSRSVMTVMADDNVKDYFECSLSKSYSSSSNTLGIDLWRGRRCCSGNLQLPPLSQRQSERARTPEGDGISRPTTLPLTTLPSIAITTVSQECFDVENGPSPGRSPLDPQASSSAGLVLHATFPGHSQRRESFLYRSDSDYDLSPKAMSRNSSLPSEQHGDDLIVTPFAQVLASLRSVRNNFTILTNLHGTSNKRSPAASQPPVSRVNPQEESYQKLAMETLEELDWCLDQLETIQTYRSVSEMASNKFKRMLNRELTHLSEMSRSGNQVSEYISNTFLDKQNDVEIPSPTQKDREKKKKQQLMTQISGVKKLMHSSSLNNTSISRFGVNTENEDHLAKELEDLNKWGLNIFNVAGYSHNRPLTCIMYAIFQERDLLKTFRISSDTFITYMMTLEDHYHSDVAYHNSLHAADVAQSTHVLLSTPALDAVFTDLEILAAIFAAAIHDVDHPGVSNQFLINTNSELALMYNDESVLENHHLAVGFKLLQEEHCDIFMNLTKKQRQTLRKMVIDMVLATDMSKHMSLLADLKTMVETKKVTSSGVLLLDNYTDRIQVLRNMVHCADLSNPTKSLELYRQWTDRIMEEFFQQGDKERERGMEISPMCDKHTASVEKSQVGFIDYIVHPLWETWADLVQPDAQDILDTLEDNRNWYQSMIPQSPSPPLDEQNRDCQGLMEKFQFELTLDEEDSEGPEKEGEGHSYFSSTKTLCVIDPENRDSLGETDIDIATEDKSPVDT
Chain of Cytochrome P450 1A2 (Homo sapiens) (P05177 whole entry, looked up): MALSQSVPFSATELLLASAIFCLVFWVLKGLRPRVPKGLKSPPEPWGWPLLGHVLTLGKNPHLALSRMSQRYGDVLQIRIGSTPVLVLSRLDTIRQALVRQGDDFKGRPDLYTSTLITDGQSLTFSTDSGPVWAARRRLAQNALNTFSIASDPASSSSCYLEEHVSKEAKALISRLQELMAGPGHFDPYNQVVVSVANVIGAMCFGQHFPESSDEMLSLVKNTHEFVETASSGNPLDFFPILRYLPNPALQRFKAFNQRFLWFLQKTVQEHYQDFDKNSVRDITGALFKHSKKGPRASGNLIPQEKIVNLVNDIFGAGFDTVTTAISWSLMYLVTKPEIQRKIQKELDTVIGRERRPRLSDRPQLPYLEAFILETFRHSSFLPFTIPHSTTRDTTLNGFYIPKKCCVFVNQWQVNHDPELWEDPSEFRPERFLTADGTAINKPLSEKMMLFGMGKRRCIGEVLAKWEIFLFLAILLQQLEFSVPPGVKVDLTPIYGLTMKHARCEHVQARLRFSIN

Turning to `N[C@@H](CCCP(=O)(O)O)C(=O)O`, the Potency in [1] and in assay [2] was > 46 µM (inactive) throughout. The Potency result in assay [3], in [4], in assay [6], in [7] and in assay [8] was “inactive” in each case. Besides, in [5], the activity change, negative = inhibition is -1.39% (inactive). For the same molecule, the max response worked out at 15.6% in assay [5] (setting [11]) and 17.3% in [5] (setting [12]).
Turning to `CN(CCc1ccc(Cl)c(Cl)c1)CCN1CCCC1`, the Potency in [1] and in assay [2] was > 46 µM (inactive) each time. Also, the Potency result in assay [3], in [6], in [7] and in assay [8] was “inactive” each time. Besides, in assay [5], the activity change, negative = inhibition was -5.91% (inactive). Besides, the max response worked out at 22.4% in assay [5] (setting [11]) and 15.8% in assay [5] (setting [12]).
On to `CC[C@@](N)(C(=O)O)c1ccc(C(=O)O)cc1`, for which the Potency in assay [1] and in [2] was > 46 µM (inactive) each time. The Potency entry in assay [3], in [4], in assay [9], in assay [6], in assay [7] and in assay [8] was “inactive” throughout. In addition, the activity change, negative = inhibition in [5] is 2.13% (inactive). The max response in assay [5] (setting [11]) and in assay [5] (setting [12]) was -11.5% each time.
Take `C[C@@H]1Nc2ccc(Cl)cc2S(=O)(=O)N1`: the Potency in [1] and in assay [2] was > 46 µM (inactive) throughout. Also, the Potency result in assay [3], in assay [4], in assay [9], in assay [6], in assay [7] and in assay [8] was “inactive” each time. For the same molecule, in assay [5], the activity change, negative = inhibition is 6.73% (inactive). Further, the max response in assay [5] (setting [11]) was -1.71%; in [5] (setting [12]) it was 3.08%.
`O=C(O)c1c2ccccc2cc2ccccc12`: the Potency is 0.2 µM (active) in [10] and 26.7 µM (active) in assay [7]. In addition, the Potency result in assay [3], in [6] and in [8] was “inactive” each time. Moreover, the activity change, negative = inhibition in [5] is 8.27% (inactive). The max response was 24.6% in [5] (setting [11]) and 34.2% in assay [5] (setting [12]).
`NC(=O)CCCCn1ccc(NC(N)=NCC(F)(F)F)n1`: the Potency in assay [1] and in [2] was > 46 µM (inactive) in each case. The Potency entry in assay [3], in [9], in assay [6], in [7] and in assay [8] was “inactive” in each case. In addition, the activity change, negative = inhibition in assay [5] was 1.74% (inactive). Further, the max response was found to be 5.7% in assay [5] (setting [11]) and 6.79% in assay [5] (setting [12]).
For the molecule `C[C@@H](CC(=O)O)[C@@H](N)C(=O)O`, the Potency in assay [1] and in assay [2] was > 46 µM (inactive) throughout. The Potency result in [3], in assay [4], in [6], in assay [7] and in [8] was “inactive” each time. The activity change, negative = inhibition in assay [5] was -3.19% (inactive). Further, the max response in assay [5] (setting [11]) was -10.3%; in [5] (setting [12]) it was -14.3%.
Regarding `CC(=O)N1CCN(C)CC1`, the figures for the Potency in assay [10], in [1] and in [2] were 31.6 µM (active), > 46 µM (inactive) and > 46 µM (inactive), respectively. Also, the Potency result in assay [3], in assay [4], in assay [6], in [7] and in assay [8] was “inactive” throughout. Besides, the activity change, negative = inhibition in assay [5] is -3.74% (inactive). In addition, the max response in assay [5] (setting [11]) is -2.52%; in assay [5] (setting [12]), -5.67%.
Turning to `N[C@@H](CSS(=O)(=O)O)C(=O)O`, the Potency in [1] was > 46 µM (inactive); in [2], > 46 µM (inactive); in assay [9] it was 39.8 µM (active). For the same molecule, the Potency result in assay [4], in assay [6], in [7] and in [8] was “inactive” each time. Also, the activity change, negative = inhibition in assay [5] is 3.51% (inactive). Further, the max response in assay [5] (setting [11]) came out at 2.48%; in [5] (setting [12]), 7.41%.
